Source: PubChem BioAssay (Tox21)
“And” between values parts separate entries of the source, which are not always exact repeats. Equal entries are not always repeated. Records with an inconclusive call do not appear. The source made the active and inactive calls. The call rests on the fitted dose curve; in most records, active means well fitted cell-killing curve with a large enough effect in the repeat runs; inconclusive means weak or mixed curves, or effect the other way; inactive means flat fitted curve, though single readings scatter.
On the % scale 0 is the no-effect control and ±100 the full control effect; potency means the concentration at half of the fitted maximal effect.

Assay: qHTS assay to identify small molecule that activate the aryl hydrocarbon receptor (AhR) signaling pathway - cell viability counter screen (AID 743086); further: nearly all actives have a fitted effect of over 45% in size;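 on viability change, negative = cytotoxic: HepG2 liver cells carrying the AhR DRE luciferase reporter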
Details: HepG2-AhR-luc viability, CellTiter-Fluor, 24 h; series mostly up to 70.3 µM; viability change, negative = cytotoxic: at the top concentration
From the text: U.S. Tox21 Program National Center for Advancing Translational Sciences [NCATS] NIH Chemical Genomics Center [NCGC] U.S. Environmental Protection Agency [EPA] National Institutes of Environmental Health Sciences [NIEHS] National Toxicology Program [NTP] U.S. Food and Drug Administration [FDA] Tox21 Assay overview: The Aryl hydrocarbon Receptor (AhR), a member of the family of basic helix-loop-helix transcription factors, is crucial to adaptive responses to environmental changes. AhR mediates cellular responses to environmental pollutants such as aromatic hydrocarbons through induction of phase I and II enzymes but also interacts with other nuclear receptor signaling pathways A cell based HepG2-AhR-luc assay (HG2L7.5c1 cell line, developed by Dr. Michael S. Denison, University of California at Davis) was used to assess the activation of AhR. HepG2 (human hepatocellular carcinoma) cells were stably transfected with an Ah receptor-responsive firefly luciferase reporter gene plasmid containing 20 dioxin responsive elements and luciferase reporter gene. Increased luciferase activity can be used to identify the compounds that induce AhR activation. The cytotoxicity of the compounds screened against the HepG2-AhR-luc cell line was tested in parallel by measuring the cell viability using CellTiter-Fluor assay in the same wells.
Tox21 Assay Protocol Summary: 4000 cells in 5 uL/well were dispensed into white wall/solid bottom 1536-well plates using a Multidrop Combi (Thermo Fisher Scientific Inc., Waltham, MA) dispenser. After the assay plates were incubated at 37C for 5 h, 23 nL of compound or DMSO vehicle was transferred to the assay plates by a pintool station (Kalypsys, San Diego, CA). The plates were incubated at 37C for 24 hr. For cell viability measurement, 1 ul/well of CellTiter-Fluor reagent (Promega, Madison, WI) was added into the assay plates using a Flying Reagent Dispenser (FRD) (Aurora Discovery, CA),and then the assay plates were incubated at 37C for 30 min. The fluorescence intensity in the plates was measured using a ViewLux plate reader (PerkinElmer, Shelton, CT), followed by the addition of 4 uL of ONE-Glo Luciferase Assay reagent (Promega) using an FRD (Aurora Discovery). After the assay plates were incubated at room temperature for 30 min, luminescence intensity was measured using a ViewLux plate reader (Perkin Elmer).
For `c1ccc(-c2ccccn2)nc1`, the “viability change, negative = cytotoxic” value was -8.97% (inactive).
For `CCCCc1ncc(/C=C(\Cc2cccs2)C(=O)O)n1Cc1ccc(C(=O)O)cc1`, the “viability change, negative = cytotoxic” value was 4.23% (inactive).
For `CC1CCC(=O)C1=O` (stereo not given), the “viability change, negative = cytotoxic” value was -3.12% [at 95 µM] (inactive).
For `CC1=CCCC(C)(C)C12CCC(C)O2` (stereo not given), the “viability change, negative = cytotoxic” value was 1.59% (inactive).
With `CN(C)c1ccc(/C=C/c2ccc([N+](=O)[O-])cc2)cc1` the viability change, negative = cytotoxic was 24.5% [at 8.47 µM] (inactive).
With `CC1(c2ccccc2)OC(C(=O)O)=CC1=O` (stereo not given) the “viability change, negative = cytotoxic” value was -1.74% (inactive).
With `NCCCN1CCOCC1` the “viability change, negative = cytotoxic” value was -0.148% (inactive).
For `COc1cc2c(cc1OC)C(C(C(=O)N(CCc1ccc(OC)c(OC)c1OC)CCc1ccc(OC)c(OC)c1OC)c1ccccc1)=NCC2` (stereo not given), the Potency was 8.41 µM (active).
For `Nc1c(CC(=O)O)cccc1C(=O)c1ccc(Br)cc1`, the “viability change, negative = cytotoxic” value was -9.19% (inactive).
For `COC(C)OC`, the “viability change, negative = cytotoxic” value was 6.78% (inactive).
In the case of `C/C(=C(\CCOP(=O)(O)O)SC(=O)c1ccccc1)N(C=O)Cc1cnc(C)nc1N`, the “viability change, negative = cytotoxic” value is reported as -0.915% [at 32.5 µM] (inactive).
In the case of `COc1ccc(C)cc1[N+](=O)[O-]`, the “viability change, negative = cytotoxic” value is reported as 18% [at 95 µM] (inactive).
With `C=CC1CC2C=CC1C2` (stereo not given) the “viability change, negative = cytotoxic” value was 5.8% (inactive).
In the case of `COc1cc2nc(N(C)CCCNC(=O)C3CCCO3)nc(N)c2cc1OC` (stereo not given), the “viability change, negative = cytotoxic” value is reported as -1.97% [at 32.5 µM] (inactive).
With `CC(C)(C)Cl` the “viability change, negative = cytotoxic” value was -7.19% [at 95 µM] (inactive).
In the case of `CCOc1ccc(N)c([N+](=O)[O-])c1`, the “viability change, negative = cytotoxic” value is reported as -2.53% (inactive).
For `O=C(O)c1ccc(-n2nc(-c3ccccc3O)nc2-c2ccccc2O)cc1`, the “viability change, negative = cytotoxic” value was 9.04% (inactive).
For `Cc1ncc(CO)c(C=O)c1O`, the “viability change, negative = cytotoxic” value was 11.4% (inactive).
For `CCOCC(O)COc1ccc(NC(=O)CC[S+](C)C)cc1` (stereo not given), the “viability change, negative = cytotoxic” value was -0.347% (inactive).
With `CC[N+]1(CC)CCC(=C(c2ccccc2)c2ccccc2)C1C` (stereo not given) the “viability change, negative = cytotoxic” value was -0.534% (inactive).
For `CC(=O)[O][Al][O]C(C)=O`, the Potency was “inactive”.
With `CCCCC` the Potency was “inactive”.
In the case of `CCCCCCCCCCCC(=O)OC[C@@H](O)[C@H]1OC[C@H](OCCO)[C@H]1OCCO`, the “viability change, negative = cytotoxic” value is reported as 8.31% (inactive).
For `O=[N+]([O-])c1cccc(S(=O)(=O)O)c1`, the “viability change, negative = cytotoxic” value was 9.25% [at 95 µM] (inactive).
For `Cn1c(=O)cc(Oc2ccc(F)cc2F)c2cnc(NCC(C)(C)O)nc21`, the “viability change, negative = cytotoxic” value was -3.44% (inactive).
With `O=C(OCCCCCCOC(=O)c1ccccc1)c1ccccc1` the “viability change, negative = cytotoxic” value was -12.6% (inactive).
In the case of `O=C(NCCO[N+](=O)[O-])c1cccnc1`, the “viability change, negative = cytotoxic” value is reported as 14.9% (inactive).
For `C[N+]1(C)CCC(OC(=O)C(O)(c2ccccc2)C2CCCC2)C1` (stereo not given), the Potency was “inactive”.
With `O=C1CCCCCCCCCCCC(=O)OCCO1` the “viability change, negative = cytotoxic” value was 10.3% (inactive).
With `Nc1cccc(S(=O)(=O)c2cccc(N)c2)c1` the “viability change, negative = cytotoxic” value was 1.74% (inactive).
For `O=S(=O)(Oc1ccc(Cl)cc1)c1ccccc1`, the “viability change, negative = cytotoxic” value was 7.58% (inactive).
For `Cc1cccc(C)c1OCC(=O)N[C@@H](Cc1ccccc1)[C@@H](O)C[C@H](Cc1ccccc1)NC(=O)[C@H](C(C)C)N1CCCNC1=O`, the Potency was 23.7 µM (active).
For `OCCN1CCN(CCCN2c3ccccc3C=Cc3ccccc32)CC1`, the Potency was 10.6 µM (active) and 26.6 µM (active).
In the case of `c1ccc(C(O[C@H]2CCCN(CCc3ccc4c(c3)OCO4)C2)c2ccccc2)cc1`, the “viability change, negative = cytotoxic” value is reported as 0.598% (inactive).
In the case of `C[C@H]1C[C@H]2[C@@H]3CCC4=CC(=O)C=C[C@]4(C)[C@@]3(Cl)[C@@H](O)C[C@]2(C)[C@@]1(O)C(=O)CO`, the “viability change, negative = cytotoxic” value is reported as -6.6% (inactive).
For `Cc1cccc(Nc2ccccc2)c1`, the “viability change, negative = cytotoxic” value was -0.306% (inactive).
With `CC1=CC=C(C(C)C)CC1` the “viability change, negative = cytotoxic” value was -8.76% (inactive).
With `O=C(Cl)c1cc(C(=O)Cl)cc(C(=O)Cl)c1` the “viability change, negative = cytotoxic” value was 11.3% (inactive).
For `C=C(C)C(=O)OCCOCC`, the “viability change, negative = cytotoxic” value was -16.1% [at 95 µM] (inactive).
For `C=C(C)C(=O)OCCO`, the “viability change, negative = cytotoxic” value was 6.58% [at 95 µM] (inactive).
